Measurements from PubChem BioAssay AID435005 (Broad Institute, 2010).
Hit rate of the full screen: of about 300,000 compounds, about 2,400 (0.8%) were called active. What follows is part of a selection rich in actives, with near analogues and random picks from the rest. A number with no mark means an inactive call.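 The calls were made as follows: active = Every replicate reaches about 75%, or at least half do and their mean reaches it too (limit read from the data); inconclusive = At least half of replicates reach the limit but their mean does not; inactive = Under half of replicates reach the limit.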

Test: inhibitors of cytokine-induced beta cell apoptosis, primary screen, luminescence (AID 435005);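 also: 0% = cytokine-treated negative control wells and 100% = positive control rescue; higher means more ATP so stronger rescue from cytokine killing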
Conditions: INS-1E cytokine-induced death, ATP luminescence, 48 h; stronger effect = higher value; percent of positive-control rescue, neutral wells zero; concentration not given here

Compound	protection from apoptosis
Clc1ccc(CN2CCN(/N=C/c3cccnc3)CC2)cc1	-0.218%
Cc1cc(C)nc(N/N=C/c2ccc([N+](=O)[O-])o2)n1	-3.24%
COC(=O)c1ccc(NC(=O)c2ccccc2NS(=O)(=O)c2ccccc2)cc1	32.1%
O=C(NCCOc1cccnc1)c1ccc(OC2CCN(Cc3ccccn3)CC2)cc1	120% (active)
CCOC(=O)c1ccc(NC(=O)Cn2cnc3cc(C)c(C)cc32)cc1	105% (active)
Cc1ccc(CNC(=O)COC(=O)C2CCC2)cc1	-16.3%
COc1cc(C(=O)OCc2cc(=O)n3ccsc3n2)ccc1OC(C)C	-0.396%
Cc1[nH]n(-c2ccc([N+](=O)[O-])cc2)c(=O)c1C=NCCN1CCN(C(=O)c2ccccc2F)CC1	48.6%
Cc1nc(C)c(-c2csc(NCCc3ccccc3)n2)s1	78.4% (active)
CCC(=O)OCCNc1nc(-c2ccccc2)nc2ccccc12	0.204%
Clc1ccc(C[n+]2cc(-c3ccccc3)n3c2CCC3)cc1	-17.9%
CCOC(=O)c1c(NC(=O)c2ccc(S(=O)(=O)N(C)CC3CCCO3)cc2)sc2c1CC(C)(C)NC2(C)C (centres undefined)	25.6%
Cc1occc1C(=O)Nc1cccc(S(=O)(=O)N2CCOCC2)c1	-3.05%
CC(C)(C)OC(=O)N/N=C/c1cn(-c2ccccc2)nc1-c1cccnc1	2.76%
Clc1cccc(N=C2NN=C(c3ccc4c(c3)OCCO4)CS2)c1	83.6% (active)
O=C(NCCc1ccco1)c1ccc(OCc2cn3ccccc3n2)cc1	1.94%
O=C(Nc1cc(S(=O)(=O)Nc2ccc(Cl)cc2)ccc1O)c1ccc(F)cc1F	3.17%
Cc1ccccc1NC(=O)CSC(=O)c1ccccc1	-2.98%
CCOC(=O)C1=C(CCc2ccccc2)NC(=O)NC1c1ccc2ccccc2c1 (centres undefined)	93.7% (active)
CCN1/C(=C\c2ccc3ccccc3[n+]2CC)Sc2cc(C)ccc21	106% (active)
CC(=O)Nc1ccc(S(=O)(=O)NCCC(=O)N2CCN(c3ccccc3Cl)CC2)cc1	4.22%
CC(OC(=O)c1ccc([N+](=O)[O-])cc1)C(=O)NCC1CCCCC1 (centres undefined)	-1.81%
N#Cc1cc([N+](=O)[O-])ccc1NC(=O)COC(=O)c1cnccn1	-1.22%

Compound	protection from apoptosis
Cc1ccc(-c2nn(-c3ccccc3)cc2/C=N/NC(=O)c2ccc3c(c2)OCO3)cc1	110% (active)
COc1cc(NC(=O)c2ccccc2NS(=O)(=O)c2ccc(Cl)s2)cc(OC)c1	111% (active)
CC1Cc2ccccc2N1C(=O)CSc1nc2ccccc2o1 (centres undefined)	104% (active)
COc1ccccc1N(CC(=O)Nc1ccc(C)cc1Cl)S(=O)(=O)c1cccs1	-11%
Oc1ccc(Br)cc1/C=N/Nc1ccccn1	133% (active)
Cc1cccc(NC(=O)c2ccc(S(=O)(=O)N(C)c3ccccc3)cc2)n1	-7.09%
Cc1cc(C)nc(N/N=C/c2ccncc2)n1	-0.736%
CCOC(=O)C1=C(CN2CCCCCC2)NC(=O)NC1c1cccc([N+](=O)[O-])c1 (centres undefined)	-5.34%
COc1cc(OC)cc(C(=O)N[C@H](C(=O)NNC(=O)c2ccc(Br)cc2)C(C)C)c1	-4.34%
O=C1COc2ccc(C(=O)COC(=O)c3ccccc3Cl)cc2N1	-5.54%
CN(C)C(CNC(=O)c1ccc(OCc2cn3ccccc3n2)cc1)c1ccco1 (centres undefined)	0.439%
COc1ccc(S(=O)(=O)N2CCCCCC2)cc1NC(=O)Cc1ccc(OC)c(OC)c1	-0.791%
Cc1[nH]n(-c2ccccc2)c(=O)c1/C=N/NC(=O)c1ccoc1C	107% (active)
COc1ccc(C(=O)NCC(=O)N/N=C/c2ccc([N+](=O)[O-])o2)cc1OC	-11.1%
Cc1ccc(NC(=O)C2CCC(C(C)(C)C)CC2)cc1S(=O)(=O)N1CCOCC1 (centres undefined)	6.89%
O=C(NCCc1ccccc1)C1CCN(S(=O)(=O)c2ccc(Br)s2)CC1	2.68%
O=c1c([N+](=O)[O-])cc(C(F)(F)F)cn1Cc1cccc(Cl)c1	-7.45%
COC(=O)c1ccc(/C=C/c2c(-c3ccc(OC)cc3)sc3ccccc23)cc1	5.7%
CC(=O)C[C@H](O)CC(=O)[C@@H]1OC(=O)[C@@H](C)C/C=C\Cc2ccccc21	-6.43%
CCNC(=S)N1CCN(S(=O)(=O)c2ccc(Cl)s2)CC1	-2.64%
OCCNc1nc(Nc2ccc(Cl)c(Cl)c2)nc2ccccc12	89.8% (active)
C=CC[C@H](CC(=O)OC(C)(C)C)C(=O)OC[C@H]1CCCN1C(=O)[C@H](CC=C)CC(=O)N(CCO)Cc1ccccc1	5.16%
NC(=O)C1CCN(C(=O)c2ccc(F)c(S(=O)(=O)N3CCOCC3)c2)CC1	0.339%

Compound	protection from apoptosis
CN(c1ccccc1)S(=O)(=O)c1cc(C(=O)N2CCN(c3ncccn3)CC2)ccc1Cl	-2.6%
CC1(C)CC[C@@]2(C(=O)O)C(C1)C1=CCC3[C@@]4(C)CC[C@H](O)C(C)(C)C4CC[C@@]3(C)[C@]1(C)C[C@H]2O (some centres undefined)	22.4%
CCn1nc(C(=O)NNS(=O)(=O)c2cc(/C=C/C(=O)O)cc(OC)c2OC)c2ccccc2c1=O	0.598%
COc1cc(OC)c(OC)cc1/C=N/Nc1ncnc2c1[nH]c1ccc(C)cc12	6%
CC(C)c1ccc(NC(=O)COC(=O)c2ccc(CN3CCCC3=O)cc2)cc1	3.42%
COc1ccc(C(=O)NCC2CCCCC2)cc1S(=O)(=O)N1CCCC1	-0.303%
Cc1cc(NC(=O)CN2C(=O)NC(CC(C)C)C2=O)no1 (centres undefined)	-6.09%
O=[N+]([O-])c1ccc(O)c(/C=N/Nc2ccccc2[N+](=O)[O-])c1	36.9%
O=C(COC(=O)c1ccc(F)cc1)NCC1COc2ccccc2O1 (centres undefined)	-5.32%
Oc1c(CN2CCN(c3ccc(F)cc3)CC2)cc(Cl)c2cccnc12	111% (active)
COc1cccc(/C=N/Nc2ncc(C(F)(F)F)cc2Cl)c1O	131% (active)
COc1ccccc1C(=O)OCC(=O)Nc1cccc(S(=O)(=O)NC2=NCCCCC2)c1	-2.64%
COc1cc(NC(=O)c2cncc(-c3ccc(C#N)cc3)c2)cc(C(=O)Nc2cccc(C(F)(F)F)c2)c1	23.5%
CC(=O)Nc1ccc(Nc2c3ccccc3nc3ccccc23)cc1	88.6% (active)
COc1cc(SC)ccc1C(=O)NNC(=O)C1COc2ccccc2O1 (centres undefined)	-1.75%
O=C(COC(=O)c1ccccn1)NNC(=O)c1ccc(Br)cc1	-13.1%
O=C(C[C@H]1C/C=C\C[C@@H](NC(=O)OCC2c3ccccc3-c3ccccc32)C(=O)O[C@@H](c2ccccc2)CNC1=O)N[C@H](CO)Cc1ccccc1	54.4%
CC[C@@H]1CCCCc2ccccc2[C@@H](C(=O)C[C@H](O)CC(C)=O)OC1=O	-2.96%
CCOC(=O)c1cnc(-c2ccccc2)nc1Oc1ccc(C)cc1	-3.84%
COc1cc(Cl)c(C)cc1NC(=O)CSc1nnc(CN2CCCC2)o1	2.22%
CCc1sc(C(=O)N2CCN(CC(=O)Nc3cccc(F)c3)CC2)cc1C	-5.03%
COc1ccc(C(=O)COC(=O)c2ccc([N+](=O)[O-])s2)cc1OC	4.99%
CN(C)c1nc(Nc2ccc(Cl)c(Cl)c2)nc(N(C)C)n1	2.44%

Compound	protection from apoptosis
O=C(NNS(=O)(=O)c1c(F)cc(F)c(Cl)c1F)C12CC3CC(CC(C3)C1)C2	-12%
O=C(N/N=C/c1ccc(OC(=O)c2ccccc2Cl)cc1)c1ccc(O)cc1	-1.66%
COc1cc2nc(Cl)nc(NCCO)c2cc1OC	-1.61%
Cc1cc(C(=O)NC2CCCc3c2cnn3-c2cccc(C)c2C)c(C)o1 (centres undefined)	41.6%
O=C(Cc1ccc(Cl)c(Cl)c1)Nc1ccc(SC(F)F)cc1	-2.99%
COc1cccc(NC(=O)CSc2nnc(C3CCCCC3)n2N)c1	-3.75%
O=C(CN1CCc2ccccc2C1)Nc1cccc(S(=O)(=O)N2CCOCC2)c1	0.0837%
Clc1cccc(CN2COc3c(cc(Cl)c4cccnc34)C2)c1	85.5% (active)
Oc1ccc(N=Nc2nccs2)c(O)c1	98.3% (active)
CC(C)n1cnc2c(NCc3ccccc3)cc(OCC3CCN(C)CC3)cc21	-8.55%
CCOC(=O)Cn1c(-c2cccnc2Cl)nc2ccccc21	-2.69%
COc1ccccc1/C=N\Nc1cc(C)nc(-n2nc(C)cc2C)n1	85.5% (active)
O=C(COc1ccc([N+](=O)[O-])cc1Cl)Nc1ccc2[nH]c(=O)[nH]c2c1	-0.613%
Cc1cc(C(=O)NNC(=O)c2ccccc2O)c(C)o1	-1.18%
CN(C)S(=O)(=O)c1cccc(NC(=O)COc2ccc3ccccc3c2)c1	-1.11%
COc1cc(/C=N/NC(=O)c2ccoc2C)ccc1OCCN1CCCCC1	-1.12%
O=C(N/N=C/c1ccccn1)c1cccnc1	-0.0642%
Cc1cccc(NC(=S)Nc2ccc3cn[nH]c3c2)c1	124% (active)
O=C(Cc1ccccc1)Nc1ccc(NC(=O)c2cccnc2)cc1	-0.0371%
COc1cccc(/C(C)=N/Nc2ncc(Cl)cc2Cl)c1	-0.169%
